Compound activity (PubChem)
TMEM16A act = TMEM16A chloride channel activators or potentiators, primary screen, cell-based, HTS | Anoctamin-1 (Mus musculus), Q8BHY3 | HEK293 TMEM16A/YFP-H148Q/I152L, iodide quench fluorescence; hits give low values | B-score at 10 µM | 340,000 compounds, 0.3% hits | AID 623877, 2012;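 active means fluorescence-ratio B-score plate-corrected deviation score at least 3 library SD below zero, with starting fluorescence score within 5 deviations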;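 further: channel opened by trigger with iodide after compound preincubation; score built on the fluorescence ratio of max minus min over baseline; more negative score means more quench and so TMEM16A activation or potentiation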
ANO1 block = TMEM16A chloride channel inhibitors, primary screen, cell-based, HTS. 310,000 compounds, 1.2% hits. HEK293 TMEM16A/YFP iodide influx fluorescence, ionomycin. Anoctamin-1 (Mus musculus), Q8BHY3. normalized B-score (activity score, 25-100; higher = stronger inhibition) at 10 µM;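 active means ratio plate-corrected score three or more library SD toward inhibition, starting fluorescence score within five deviations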;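 further: score derived from kinetic fluorescence span divided by baseline fluorescence per well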
CHT PAM = CHT positive allosteric modulators, primary screen, cell-based, membrane potential dye, choline EC20; B-score at 10 µM; CHT-expressing cells; hits give high values; LV-AA mutant CHT in HEK293 cells; High affinity choline transporter 1 (Homo sapiens), Q9GZV3; AID 488977, 2010; 310,000 compounds, 0.49% hits;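 active means initial fluorescence not abnormally high and integrated response B-score, plate-corrected, over 3 SD above library mean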
IDE cell inh = human IDE inhibitors in live cells, primary screen, fluorescence polarization, HEK cells, FAbetaB substrate; AID 434962, 2010; inhibition, % at 5.59 µM; FAbetaB cleavage; 320,000 compounds, 0.41% hits; Insulin-degrading enzyme (Homo sapiens), P14735;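 active means percent inhibition above the average of all tested compounds plus 3 SD, set per screening campaign, cut at about 16% in these data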;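 further: IDE supplied by intact live HEK cells; FP after avidin binding of uncleaved biotin substrate so inhibition keeps polarization high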
Target sequence (P14735 whole entry, looked up): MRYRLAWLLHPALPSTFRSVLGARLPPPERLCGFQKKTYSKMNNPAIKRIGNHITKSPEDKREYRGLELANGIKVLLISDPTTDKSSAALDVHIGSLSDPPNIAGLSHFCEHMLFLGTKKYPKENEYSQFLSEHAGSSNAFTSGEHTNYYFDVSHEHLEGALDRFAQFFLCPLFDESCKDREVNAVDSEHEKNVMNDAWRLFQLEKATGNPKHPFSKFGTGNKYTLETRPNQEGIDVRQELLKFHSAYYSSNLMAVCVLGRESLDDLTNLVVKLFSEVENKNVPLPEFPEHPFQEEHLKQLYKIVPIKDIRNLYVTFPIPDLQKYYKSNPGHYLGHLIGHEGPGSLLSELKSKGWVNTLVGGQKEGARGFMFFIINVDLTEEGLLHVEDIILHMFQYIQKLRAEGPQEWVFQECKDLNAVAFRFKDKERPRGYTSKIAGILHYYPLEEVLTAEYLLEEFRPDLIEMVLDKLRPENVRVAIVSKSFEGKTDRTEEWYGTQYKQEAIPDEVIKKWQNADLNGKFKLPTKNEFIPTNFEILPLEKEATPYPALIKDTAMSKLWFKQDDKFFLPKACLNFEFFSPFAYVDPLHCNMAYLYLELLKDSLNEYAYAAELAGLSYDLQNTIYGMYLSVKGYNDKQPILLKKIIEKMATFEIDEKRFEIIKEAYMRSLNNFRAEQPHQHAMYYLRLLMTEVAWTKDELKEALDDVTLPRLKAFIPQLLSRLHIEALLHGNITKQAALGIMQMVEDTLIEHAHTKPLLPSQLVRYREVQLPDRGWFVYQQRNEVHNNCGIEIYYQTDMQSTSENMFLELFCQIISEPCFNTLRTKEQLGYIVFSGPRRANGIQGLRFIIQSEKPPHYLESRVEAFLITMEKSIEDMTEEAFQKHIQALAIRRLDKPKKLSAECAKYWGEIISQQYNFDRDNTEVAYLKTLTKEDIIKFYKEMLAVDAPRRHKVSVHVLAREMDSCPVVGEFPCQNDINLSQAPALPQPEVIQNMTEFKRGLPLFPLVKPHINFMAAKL
CHT inh = inhibitors of human choline transporter CHT; B-score at 10 µM; CHT-expressing cells, membrane potential dye, choline response; hits give low values; 310,000 compounds, 0.86% hits;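 active means B-score over 3 SD under the library average, and starting fluorescence ratio not unusually high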;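 further: choline stimulus applied at its EC90 after an EC20 pre-addition; B-score computed on integrated fluorescence ratio after choline addition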
IDE act = human IDE activators in live cells, primary screen, fluorescence polarization, HEK cells, FAbeta-B substrate. Insulin-degrading enzyme (Homo sapiens), P14735. FAbeta-B cleavage; 0% vehicle, 100% cell-free pure enzyme wells. activation, % at 5.96 µM. 340,000 compounds, 0.073% hits. AID 493087, 2011;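 active means activation above the mean of all tested compounds plus 3 SD, set per screening campaign, cut at about 17% in these data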
TMEM16A reconf = TMEM16A chloride channel inhibitors, confirmation, cell-based, re-confirmation | inhibition, % at 10 µM | 2,300 compounds, 39% hits | HEK293 TMEM16A/YFP-H148Q, iodide quench fluorescence; ionomycin added to raise cell calcium | shares compounds with ANO1 block;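 active means mean duplicate percent inhibition, scaled so buffer wells are 0 and the reference blocker 100, over three buffer SD above buffer mean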
TMEM16A Ca cntr = calcium mobilization in TMEM16A/YFP HEK293 cells, confirmation, counter-screen for TMEM16A inhibitor project; AID 652231, 2013; calcium response (% of ionomycin), % at 10 µM; 2,300 compounds, 2% hits; shares compounds with ANO1 block; Fluo4 calcium mobilization;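 active means duplicate-averaged calcium signal over 20% of the ionomycin maximum, relative to buffer baseline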;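 further: each well's signal is peak minus trough fluorescence divided by its pre-addition baseline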
YFP-HEK293 quench = iodide YFP quench changes in parental YFP-HEK293, counter-screen for TMEM16A inhibitor project, cell-based; AID 652233, 2013; shares compounds with ANO1 block; 2,300 tested, under 10 active; ionomycin; YFP ratio F(max-min)/F0 at 10 µM;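 active means yellow fluorescent protein signal ratio exceeding the buffer control mean by over 5 SD of those controls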;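 further: ratio is mean of duplicate wells from kinetic YFP trace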
ClC-1 inh = ClC-1 chloride channel inhibition, selectivity assay for TMEM16A inhibitor project, cell-based, voltage-dependent ClC-1; CHO ClC-1-YFP, iodide influx fluorescence quench; iodide control reads 0, buffer control 100; ratio percent, % at 10 µM; 2,300 tested, under 10 active; AID 652236, 2013; shares compounds with ANO1 block;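 active means duplicate-mean ratio percent above the mean of iodide-only control wells, which defines zero, plus 5 of their SD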;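 further: higher percent means stronger block of ClC-1 iodide influx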
A number is an active result; - = inactive; . = no result given. Sampled rows, rich in hits. Any-hit rate of the full collection: about 2.7%.

SMILES	TMEM16A act	ANO1 block	CHT PAM	IDE cell inh	CHT inh	IDE act	TMEM16A reconf	TMEM16A Ca cntr	YFP-HEK293 quench	ClC-1 inh
CCc1ccccc1NC(=O)NNC(=O)CCc1ccc(OC)cc1	-	-	-	.	-	-	.	.	.	.
CC(=O)NC1CCCc2c1cnn2-c1ccc(C(C)(C)C)cc1 (centres undefined)	-	-	-	-	-	-	.	.	.	.
Cc1ccc2nc(C)c(CN3CCN(c4ccc([N+](=O)[O-])cc4Cl)CC3)n2c1	-	25	-	-	-	-	18.5%	-	-	-
C#CC[N+](C)(C)CCCCCCCCC	-	-	-	-	-	-	.	.	.	.
COc1ccccc1N1CCN(C2CCCN(C(=O)c3cccc(-c4ccco4)c3)C2)CC1 (centres undefined)	-	-	-	-	-	-	.	.	.	.
Nc1ccc(CSc2ccccc2)cc1	-	.	.	.	.	-	.	.	.	.
CCS(=O)(=O)c1nc(S(=O)(=O)c2ccc(C)cc2)c(N2CCN(C)CC2)s1	-	-	-	-	-	-	.	.	.	.
COC1c2ccccc2C(=O)N1Cc1ccc(F)cc1 (centres undefined)	-	-	-	-	-	-	.	.	.	.
O=C(CC(=O)NC1CCCCC1)N/N=C/c1ccccc1[N+](=O)[O-]	-	-	-	-	-	-	.	.	.	.
O=C(CCS(=O)(=O)c1ccccc1)Nc1ncc([N+](=O)[O-])s1	-	-	-	-	-	-	.	.	.	.
COc1cc2c(cc1OC)C(c1cccc(Br)c1)NC(=O)C2 (centres undefined)	-	-	-	.	-	-	.	.	.	.
COc1cc2nc(CN3CCN(S(=O)(=O)c4cc(C)ccc4C)CC3)[nH]c(=O)c2cc1OC	-	.	.	-	.	-	.	.	.	.
CCCc1cc(C(=O)NCc2ccccc2)no1	-	100	-	-	-	-	-	-	-	-
Cc1ccc(NC(=S)C2=C(O)c3sccc3N(C)S2(=O)=O)cc1	-	-	-	-	-	-	.	.	.	.
Cc1cc(=O)oc2cc(OCC(O)CN3CCc4ccccc4C3)ccc12 (centres undefined)	-	25	-	-	-	-	-	-	-	-
Cc1cnccc1CN(C)Cc1nc(Cc2ccccc2Cl)no1	-	-	-	-	-	-	.	.	.	.
CCOC(=O)c1ccccc1NC(=O)c1nc2nccc(C)n2n1	-	25	-	-	-	-	-	-	-	-
Cc1ccsc1/C=N/Nc1ncc(Cl)cc1Cl	-	100	-	-	-	-	40%	-	-	-
NC(=O)c1ccc(NC(=O)COC(=O)c2ccc(Br)o2)cc1	-	.	.	-	.	-	.	.	.	.
COc1ccc(Cl)cc1N(CC(=O)N/N=C/c1ccc(OC(C)C)cc1)S(=O)(=O)c1ccc(C)c([N+](=O)[O-])c1	-	-	-	-	-	-	.	.	.	.
CN1/C(=C\C(=O)COC(=O)CNC(=O)c2ccc3ccccc3c2)C(C)(C)c2ccccc21	-	-	-	-	-	-	30%	-	-	-
COc1ccc(CC(=O)Nc2nc(-c3ccc(OC)c(OC)c3)cs2)cc1OC	-	25	-	-	-	-	35%	-	-	-
CSc1ccc(CN(C)C(=O)COc2ccc(C(=O)c3ccccc3)cc2)cc1	-	100	-	-	-	-	-	-	-	-
CCC1c2ccc(C)n2CCN1C(=O)Nc1ccccc1C(=O)OC (centres undefined)	-	-	-	-	-	-	-	-	-	-
CN1c2ccccc2C(O)=C(C(=S)Nc2ccc(Cl)cc2)S1(=O)=O	-	100	-	-	-	-	20%	-	-	-
SMILES	TMEM16A act	ANO1 block	CHT PAM	IDE cell inh	CHT inh	IDE act	TMEM16A reconf	TMEM16A Ca cntr	YFP-HEK293 quench	ClC-1 inh
O=c1oc2cc(O)ccc2cc1-c1ccccc1	-	-	-	-	-	-	.	.	.	.
COc1ccc(CNC(=O)CCSc2nc(-c3ccc4c(c3)OCO4)cc(C(F)(F)F)n2)cc1	-	-	-	-	-	-	-	-	-	-
COc1cccc(OC)c1-c1nn2c(-c3ccccc3Cl)nnc2s1	-	-	-	-	-	-	-	-	-	-
CC(=O)c1ccc(OCCCC(=O)Nc2cc(S(=O)(=O)N3CCCCC3)ccc2C)cc1	-	.	.	.	.	-	.	.	.	.
COc1cc(-c2noc(C)c2C#Cc2ccsc2)cc(OC)c1OC	-	100	-	-	-	-	28%	-	-	-
Cc1cc(C(=O)NNC(=O)CN2C(=O)NC(C)(c3ccccc3)C2=O)c(C)o1 (centres undefined)	-	-	-	-	-	-	.	.	.	.
CCc1cc2cc3c(cc2nc1SCC(=O)OC(C)C)OCO3	-	100	-	-	-	-	-	-	-	-
Cc1nc(NS(=O)(=O)c2ccc(Cl)s2)c2c3c(sc2n1)CCCC3	-	25	-	-	-	-	17.0%	-	-	-
O=C(c1ccco1)N1CCN(C(=O)C2CCN(S(=O)(=O)c3cccc4nsnc34)CC2)CC1	-	100	-	-	-	-	-	-	-	-
Cc1ccccc1-c1noc(CCC(=O)NCc2ccco2)n1	-	-	-	-	-	-	.	.	.	.
CN(CC(=O)Nc1ccc(Cl)c(C(F)(F)F)c1)C(=O)Cc1n[nH]c(=O)c2ccccc12	-	100	-	-	-	-	25.5%	-	-	-
CN(Cc1ccccc1)C(=O)COc1cc(=O)n(C)c2ccccc12	-	-	-	-	-	-	-	-	-	-
O=C(COc1ccc(Br)cc1)c1ccc2c(c1)CCCC2	-	25	-	-	-	-	-	-	-	-
O=C(c1cc(COc2ccc3ncccc3c2)on1)N1CCCC1	-	25	-	-	-	-	26%	-	-	-
